Test results taken from publication PMC5540273 (PLoS ONE, 2017).

tested on: MKK7; conditions: concentration: 1 μM, replicates: in singlicate; n = 1
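Also: KINOMEscan kinase panel screen.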

SMILES | %Inh
CN1CCN(Cc2ccc(NC(=O)Nc3ccc(N(C)c4ccnc(Nc5ccc(CS(C)(=O)=O)cc5)n4)cc3)cc2)CC1.Cl [GW827654] | 0%
COc1ccc(C)c(Nc2ccnc(Nc3ccc(-c4cnc[nH]4)cc3)n2)c1.Cl [GW784041] | 0%
Cc1ccc(NC(=O)c2ccnc(N3CCCCC3)c2)cc1-c1ccc(C(=O)NCC2CC2)cc1 [GW775610] | 0%
CC(C)NCC(Cc1ccccc1)NC(=O)c1cc(Br)c(-c2ccnc3[nH]ccc23)s1.Cl.Cl (stereo not shown) [GSK1383281] | 0%
N#Cc1cnc2cc(-c3cnc(CNCCN4CCOCC4)s3)ccc2c1Nc1ccc(Oc2ccccc2)cc1 [GW664114] | 6%
O=C1NC(=O)C(c2ccccc2Cl)=C1Nc1cccc(Cl)c1 [SB-342409] | 23%
COc1cc(Nc2ccnc3cc(-c4ccncc4)ccc23)cc(OC)c1OC.Cl [GW494610] | 23%
O=C(Nc1n[nH]c2nc(-c3cccc(O)c3)ccc12)C1CC1 [SB-711805] | 0%
COC(=O)Nc1nc2ccc(Oc3ccc(NC(=O)Nc4cc(C(F)(F)F)ccc4F)cc3)cc2[nH]1.Cl [GW654607] | 0%
Cc1ccc(O)cc1Nc1ccnc2ccc(C(C)(C)C)cc12 [GW856805] | 40%
O=C(Nc1n[nH]c2nc(-c3ccccc3)ccc12)C1CC1 [SB-708999] | 31%
Fc1cc(Cl)ccc1Nc1ccnc2cc(-c3ccc(CN4CCOCC4)o3)ccc12 [GW560109] | 10%
Cc1ccc(Nc2ccnc(Nc3ccc(C)c(F)c3)n2)cc1O.Cl [GW582868] | 0%
COc1ccc(NC(=O)c2ccoc2)cc1-c1ccc(C(=O)NCC2CC2)cc1 [GW810437] | 0%
Cn1cc(-c2cnc(N)c3c(-c4ccc5c(c4)CCN5C(=O)Cc4ccccc4)csc23)cn1 [GSK2593074] | 0%
Cc1ccc(NC(=O)c2ccc(Cl)c(Cl)c2)cc1-c1ccc(C(=O)Nc2ccncc2)cc1 [GSK1398460] | 0%
Cl.O=C(Nc1ccc(Oc2ccc3[nH]c(NC(=O)c4ccco4)nc3c2)cc1)Nc1cc(C(F)(F)F)ccc1F [GW683134] | 0%
Nc1ncc(-c2cn[nH]c2)c2scc(-c3ccc4c(c3)CCN4C(=O)Cc3ccccc3)c12 [GSK2593067] | 34%
O=C(O)C(F)(F)F.O=c1[nH]ccc2nc(N[C@@H]3CCNC3)nc(Nc3ccc4c(c3)S(=O)(=O)CC4)c12 [GSK2181306] | 0%

SMILES | %Inh
COc1ccc(C2=C(Nc3cccc(O)c3)C(=O)NC2=O)cc1 [SB-390766] | 73%
CSc1ccc(NC2=C(c3ccc(Cl)cc3)C(=O)NC2=O)cc1 [SB-317658] | 0%
Cc1cccc(Nc2nc(N[C@H]3CCCC[C@H]3N)ncc2C(N)=O)c1.Cl [GSK986310] | 0%
NCCC(NC(=O)c1cc(Br)c(-c2ccnc3[nH]ccc23)s1)c1ccccc1.O=C(O)C(F)(F)F.O=C(O)C(F)(F)F (stereo not shown) [GSK1307810] | 18%
CN(c1ccc(NC(=O)Nc2cccc(Cl)c2)cc1)c1ccnc(N)n1.Cl [GW830707] | 17%
Fc1cc(Cl)ccc1Nc1ccnc2cc(-c3ccc(CN4CCSCC4)o3)ccc12 [GW560106] | 0%
Cn1cc(-c2ccc3c(c2)CCN3C(=O)Cc2cc(F)cc(F)c2F)c2c(N)ncnc21 [GSK2634140] | 0%
CCn1cnc2c(NCc3ccccc3)ncnc21 [SKF-96418] | 17%
COC(=O)Nc1nc2ccc(Oc3ccc(CC(=O)Nc4cc(C(F)(F)F)ccc4F)cc3)cc2[nH]1 [GW680903] | 8%
Cl.Cl.NCC(NC(=O)c1cc(-c2cccnc2)c(-c2ccnc3[nH]ccc23)s1)c1ccccc1 (stereo not shown) [GSK1323434] | 0%
CN(c1ccc(NC(=O)N2CCN(CCCN3CCOCC3)CC2)cc1)c1ccnc(Nc2ccc(CS(C)(=O)=O)cc2)n1.Cl [GW830899] | 0%
COc1cccc(-c2nc(-c3ccccc3)[nH]c2-c2ccncc2)c1 [SB-610250] | 0%
Cl.Cl.NC(CNC(=O)c1cc(Br)c(-c2ccnc3[nH]ccc23)s1)c1ccccc1 (stereo not shown) [GSK1322949] | 0%
O=C(Nc1n[nH]c2cc(-c3cccs3)ccc12)C1CC1 [SB-731284] | 0%
CN(c1ccc2c(c1)nc(NCc1ccccc1)n2C)c1ccnc(Nc2ccc(CS(C)(=O)=O)cc2)n1.Cl [GW811603] | 23%
CCOc1nccc(-c2c(-c3ccc(F)cc3)ncn2C2CCNCC2)n1 [SB-249175] | 7%
CC(C)(C)c1ccc(C(=O)Nc2cn3cc(-n4ccnc4)ccc3n2)cc1 | 0%
CNc1nccc(-c2ccc3c(N)n[nH]c3c2)n1 [GSK2206003] | 0%
